# Source: the supplement of paper PMC10681739
# The full ranking holds about 2,700 sequences; the median of “arbitrary fluorescence units” is about 4,100, and the highest 2% start at about 54,000. The entries come from a sample that favours the highest values as a whole.
# Biological target: T1, ETS1 (UniProt P14921)
# T1 sequence: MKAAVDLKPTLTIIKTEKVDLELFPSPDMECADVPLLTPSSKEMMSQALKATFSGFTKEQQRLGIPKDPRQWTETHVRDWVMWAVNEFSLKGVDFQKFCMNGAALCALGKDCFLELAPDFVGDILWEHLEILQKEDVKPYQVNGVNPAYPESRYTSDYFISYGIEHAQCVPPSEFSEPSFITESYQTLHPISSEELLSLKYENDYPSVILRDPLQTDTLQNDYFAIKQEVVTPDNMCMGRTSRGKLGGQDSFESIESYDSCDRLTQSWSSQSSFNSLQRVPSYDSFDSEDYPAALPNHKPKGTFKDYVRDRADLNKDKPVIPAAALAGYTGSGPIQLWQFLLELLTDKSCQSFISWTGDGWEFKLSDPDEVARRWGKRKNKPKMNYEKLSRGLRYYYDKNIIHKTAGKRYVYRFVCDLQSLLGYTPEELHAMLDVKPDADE
# Experiment: ETS1 binding intensity (PBM fluorescence) (arbitrary fluorescence units); higher = stronger binding
# Details: ETS1 concentration 10 nM
# Method: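 gcPBM on wild-type 36-bp genomic probes with two neighbouring ETS1 sites (4-24 bp apart). Recombinant human ETS1 (10 nM) was detected with anti-ETS1 antibody fluorescence. Values are medians over 3 replicate spots. The probes sit in constant array flanks that are not printed.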
row,Sequence,ETS1 binding intensity
1,GAGAGGCAGGAAGAGAGCAGAGCCGGAAGCACAAGG,2630
2,CTGACCTGCTTCCTCATGGTTGTTTCCTGCCTATTG,3740
3,CGGACCGGAAGTTGGGGTGACGCAATTTCCGGCGCG,54200
4,TTCACCCCACCACTTCCTCATCCTGATCTCAGCTCA,2880
5,GCAACTTCCGCCCTGAGAAGGGTGGGGCTTCCGTCT,63000
6,ACAACCTTTAAACTTCCGGTTTCCTCTGTGCGAGGT,56700
7,AGAATGAGCTGCAGGAAGGCGGAAGCACTAGCGTGC,421
8,CCAAGCTGGTTTCCTCTCCGGTTTCCTCCGGGGTGG,3800
9,TCCTCTTTCCGTTGTGAGCACCCTGCATCCTGGTGG,3800
10,GCCGGAGACTAGCTTCCGCTTCCGGTGTGAGCGGCC,26200
11,CTCTTGGCAACATCCGGTCACATCCCCTCCGCTATT,60900
12,TCTCGACTTCCGGTTCACCCAGCATTTCCTCTTCCC,103000
13,AACCACTTCCGGTGAGTAGCTTCTACTTCCGGAGAC,135000
14,TCCACTTCCGGGTCCGGGACACCGCCCGGATCTTGC,64200
15,AGTCTAGTTGCCAGGAAACAGGATGTGGGAGGGACA,3800
16,GGGTGCTTCCGGGGCAGCGCGCGCCACTTCCGACCT,33500
17,GCTCCACCTTCCGGCCCATGGACACGGATGCCGAGG,16100
18,GTCACTTCCGGCAGCCGGAGGCAGCAGAGGAAGCCG,71500
19,TTCCTCTCCTTTCCGCGAGACCTTCCGCGGTTATCC,178

row,Sequence,ETS1 binding intensity
1,ATGTAAAGAGGAAGTGACTCATTCTTCCTGGTGGTG,3720
2,TCGGACCGGAAGGAGTTGTTGGCGCTTCCGGTGGCC,15900
3,TGCAAAGCATCCTGGGTGCCAGGCTTCCTGGGGCTT,1890
4,GTAATACTTCGGGGAAATGCAGGATGCAGCTGCTGC,243
5,TGAAGGCTTCCGCCAAGGTGAGGGGCTTCCTCTGGG,9460
6,GGCAAAAACCCACATCCTCTTCCGCTGGCTCCACCT,8480
7,GCAGAAGGGAGGAAGAAGCAGGCGGAAGCAGCCGGT,522
8,CCCGGAGTTCCGCGCGGCGCCAGCCCTTCCGCCACG,375
9,AGGAGGAATGGCAGGAAGAGGAAGTGAAACCGACAA,1690
10,CCTACAATTCCTGTTTTGGAGACCGCTTCCGGCAGC,3700
11,ACCGCCCGGAAGTGACGCGCCCGCGCATCCGGCCAC,19800
12,GCCACCGCCCCTTCCGGGTCCGGAACGGCTCCAGCT,7050
13,CAACCGAAAACATCCCGTGCCGGAAGCGCGTCATCG,4780
14,CGAGGCGGTCGCGGAAGTAGAGGAAGCCTTCGCGGT,686
15,ATTTGAAGAGCCAGGAAGGAGGAAATGCAGAGTGCA,287
16,AGAAACGGAAAGAAAGTGACCCCTCCCTTCCTTTCA,175
17,GGGGCCACTTCCCGGGGCCAGGCAGGAAGCCCGCCC,3870
18,TGGGGTTTCCTGGGGTGTTCTGTCTACATCCTGAGA,5150
